Test systems include HT29 colon; SNB-75 CNS; SNB-19 CNS; U251 CNS; PC-3 prostate; SK-MEL-5 melanoma; UACC-62 melanoma; LOX IMVI melanoma; SK-MEL-28 melanoma; SK-MEL-2 melanoma.
What all share (assay): NCI-60 one-dose screen, 48 h (100 = growth as untreated, 0 = no growth, -100 = all killed)
Conditions in all cases: 10 µM

Molecules are shown by their SMILES. About 83,000 compounds went through this panel and 20% of them were active in at least one assay; those are over-represented in the sample as a whole.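 A percent growth of 40 corresponds to 60% growth inhibition; 0 means no net growth; -100 means all cells died. Active threshold: below 10.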 Values without a mark were called inactive. Active and inactive are the calls of the source.

`CN(C)CCS(=O)(=O)CCN(C)C`: the growth in the experiment on HT29 colon was 109%; in the experiment on SNB-75 CNS it was 110%; in the experiment on SNB-19 CNS, 103%; with U251 CNS, 104%; with PC-3 prostate, 102%; in the experiment with SK-MEL-5 melanoma, 98.7%. The growth in the experiment on UACC-62 melanoma was 97.8%; in the experiment on LOX IMVI melanoma, 105%; with SK-MEL-28 melanoma it was 108%; with SK-MEL-2 melanoma, 106%.
As to `Nc1nccc(Nc2ccccc2)n1`, the growth is 121% in the experiment on HT29 colon; 90.9% in the experiment with SNB-75 CNS; 116% with SNB-19 CNS; 104% in the experiment with U251 CNS; 102% in the experiment on PC-3 prostate; 107% in the experiment on SK-MEL-5 melanoma. Further, the growth in the experiment on UACC-62 melanoma was 105%; with LOX IMVI melanoma, 109%; with SK-MEL-28 melanoma, 116%; in the experiment on SK-MEL-2 melanoma it was 117%.
Turning to `O=C(Nc1ccc(CO)cc1)c1ccccc1Nc1ccnc(C(F)(F)F)c1`, the growth with HT29 colon is 109%; in the experiment with SNB-75 CNS it was 87.8%; in the experiment with SNB-19 CNS it was 106%; with U251 CNS, 95.4%; in the experiment on PC-3 prostate, 99.5%; with SK-MEL-5 melanoma it was 107%. Also, the growth is 95.4% in the experiment on UACC-62 melanoma, 92.2% in the experiment with LOX IMVI melanoma, 101% with SK-MEL-28 melanoma and 123% in the experiment on SK-MEL-2 melanoma.
Turning to `NC(=O)CC1(c2ccccc2)CCCCC1`, the growth with HT29 colon was 104%; in the experiment with SNB-75 CNS, 95.3%; with SNB-19 CNS it was 105%; with U251 CNS, 102%; with PC-3 prostate it was 99.4%; in the experiment with SK-MEL-5 melanoma, 106%. The growth with UACC-62 melanoma is 107%; in the experiment with LOX IMVI melanoma, 96.1%; in the experiment with SK-MEL-28 melanoma, 110%; in the experiment on SK-MEL-2 melanoma, 102%.
As for `COc1ccc(Nc2nc3ccc(NC(=O)NC4CCCCC4)cc3[nH]c2=O)cc1`, the growth was 106% in the experiment with HT29 colon; 82.6% with SNB-75 CNS; 100% in the experiment with SNB-19 CNS; 86.2% with U251 CNS; 94.7% in the experiment with PC-3 prostate; 90.9% with SK-MEL-5 melanoma. Further, the growth in the experiment on UACC-62 melanoma is 94.6%; in the experiment on LOX IMVI melanoma, 96.2%; with SK-MEL-28 melanoma, 93.1%; with SK-MEL-2 melanoma, 111%.
Turning to `CCOC1(OCC)OC(c2ccccc2)=C(C#N)C(/C=C\c2ccccc2)C1(OCC)OCC` (stereo not given), the growth is 69.6% with HT29 colon; 86.6% in the experiment with SNB-75 CNS; 89.8% in the experiment on SNB-19 CNS; 77.4% in the experiment with U251 CNS; 54.9% with PC-3 prostate; 95.5% with SK-MEL-5 melanoma. The growth in the experiment with UACC-62 melanoma is 80.1%; in the experiment on LOX IMVI melanoma it was 79%; in the experiment on SK-MEL-28 melanoma, 99.8%; in the experiment on SK-MEL-2 melanoma it was 95.3%.
Consider `CCN(CC)CCC(CNc1c(C)cnc2cc(Cl)ccc12)c1ccc(Cl)c(Cl)c1` (stereo not given), for which the growth was 11.6% in the experiment on HT29 colon; 59.2% in the experiment on SNB-75 CNS; 71.7% with SNB-19 CNS; 46.4% in the experiment with U251 CNS; 49.4% in the experiment on PC-3 prostate; -92.3% (active) with SK-MEL-5 melanoma. In addition, the growth in the experiment with UACC-62 melanoma was -48.5% (active); with LOX IMVI melanoma, 37.8%; in the experiment on SK-MEL-28 melanoma it was -75.3% (active); in the experiment on SK-MEL-2 melanoma it was 107%.
`Cc1cccc(NC2=C(C#N)C(=O)NC3(CCCC3)S2)c1`: the growth in the experiment with HT29 colon was 103%; in the experiment with SNB-75 CNS, 90.7%; in the experiment on SNB-19 CNS, 94.2%; in the experiment with U251 CNS, 97.4%; with PC-3 prostate, 105%; in the experiment with SK-MEL-5 melanoma it was 95.7%. Moreover, the growth is 98.7% in the experiment with UACC-62 melanoma, 96.5% in the experiment with LOX IMVI melanoma, 105% in the experiment with SK-MEL-28 melanoma and 98.2% in the experiment on SK-MEL-2 melanoma.
`COc1cc(C2CC(c3ccc(Nc4ccnc5cc(Cl)ccc45)cc3)=NN2c2ccc(Cl)cc2)cc(OC)c1OC` (stereo not given): the growth with HT29 colon was 32.6%; in the experiment with SNB-75 CNS, 57.2%; with SNB-19 CNS, 67.9%; in the experiment with U251 CNS, 51.9%; in the experiment with PC-3 prostate, 36.4%; with SK-MEL-5 melanoma it was 46.8%. The growth in the experiment with UACC-62 melanoma was 22.2%; in the experiment on LOX IMVI melanoma it was 56.3%; in the experiment on SK-MEL-28 melanoma, 67.4%; with SK-MEL-2 melanoma, 55.2%.
`Cc1cc(Cl)nc(N(CCCNc2ccnc3cc(Cl)ccc23)Cc2cccs2)n1`: the growth in the experiment on HT29 colon is 1.59% (active); with SNB-75 CNS it was 55.6%; with SNB-19 CNS, 42.9%; with U251 CNS, 8.68% (active); in the experiment with PC-3 prostate it was 10.1%; in the experiment with SK-MEL-5 melanoma, -74.3% (active). The growth was 10% with UACC-62 melanoma, -1.18% (active) in the experiment with LOX IMVI melanoma, 16.1% in the experiment on SK-MEL-28 melanoma and 16.9% in the experiment with SK-MEL-2 melanoma.
As for `CCN1Cc2c(/C=C/c3ccccc3)nc3ccc(OC)cc3c2N(c2cccc(Cl)c2)C1`, the growth is 64.2% in the experiment on HT29 colon; 63.6% in the experiment on SNB-75 CNS; 93.3% in the experiment with SNB-19 CNS; 76% in the experiment with U251 CNS; 20.2% in the experiment on PC-3 prostate; 20.6% in the experiment with SK-MEL-5 melanoma. The growth with UACC-62 melanoma was 52.3%; in the experiment with LOX IMVI melanoma, 73%; in the experiment on SK-MEL-28 melanoma, 95.9%; in the experiment with SK-MEL-2 melanoma it was 77.5%.
In the case of `O=C1/C(=C\c2ccc(F)cc2)CN(C(=O)c2ccc([N+](=O)[O-])cc2)C/C1=C\c1ccc(F)cc1`, the growth with HT29 colon is -56.9% (active); with SNB-75 CNS, 56.7%; in the experiment with SNB-19 CNS it was 67.5%; in the experiment with U251 CNS, 9.03% (active); in the experiment with PC-3 prostate, 28.6%; with SK-MEL-5 melanoma, 45.7%. For the same molecule, the growth in the experiment on UACC-62 melanoma is 40.3%; in the experiment with LOX IMVI melanoma, -53.3% (active); in the experiment with SK-MEL-28 melanoma, 65.1%; in the experiment with SK-MEL-2 melanoma it was 74.5%.
Take `Cn1c([N+](=O)[O-])cnc1/C=C1\Oc2ccc(Cl)cc2C1=O`: the growth was -10.1% (active) in the experiment on HT29 colon; 15.7% with SNB-75 CNS; -10.5% (active) in the experiment on SNB-19 CNS; -18.2% (active) with U251 CNS; -17.9% (active) in the experiment on PC-3 prostate; -92.7% (active) with SK-MEL-5 melanoma. Also, the growth was -74.2% (active) with UACC-62 melanoma, -57.5% (active) in the experiment on LOX IMVI melanoma, -22.1% (active) in the experiment on SK-MEL-28 melanoma and -42.2% (active) with SK-MEL-2 melanoma.
`C#Cc1ccc(-n2c(/C=C/c3ccc(O)c(OC)c3)nc3ncccc3c2=O)cc1`: the growth is 112% in the experiment with HT29 colon; 55.9% in the experiment on SNB-75 CNS; 96.2% in the experiment with SNB-19 CNS; 94.1% with U251 CNS; 81.2% in the experiment on PC-3 prostate; 94.2% with SK-MEL-5 melanoma. Moreover, the growth in the experiment with UACC-62 melanoma was 104%; with LOX IMVI melanoma, 93.5%; in the experiment on SK-MEL-28 melanoma it was 97.9%; in the experiment with SK-MEL-2 melanoma it was 85.7%.

Source of the values: PubChem BioAssay (NCI).
